The source made the active and inactive calls. No rule for the calls is given here.

One assay is described as follows: qHTS Assay for Inhibitors of Influenza NS1 Protein Function: SAR Using NS1 and pYES strains. As to conditions: yeast NS1-expressing strain growth, OD at 60 h; stronger effect = higher value. The text has this:
Influenza is a world-wide public health problem and emerging forms of the virus have the potential to cause a pandemic of equal or greater magnitude to the outbreaks recorded in 1918, 1957 or 1968. Vaccine development is proceeding and there also exist two classes of anti-influenza compounds. However these therapeutic modalities are neither fully effective nor widely enough available to fulfill global needs. In addition their potential usefulness against newly emergent strains is not known. Efforts are needed to develop novel agents against influenza virus, including broad-spectrum agents. Identification of small molecules that inhibit NS1 function either directly or by interfering with specific cellular pathways may be a key to increasing our defense against the virus.
We have miniaturized and optimized a cell based assay in which NS1 from influenza A is expressed in the budding yeast S. cerevisiae. NS1 is a multi-functional protein that counters the host innate immune response and facilitates viral versus cellular gene expression. Expression of NS1 causes a pronounced slow growth phenotype in yeast due to its intrinsic molecular activities. Small molecules that suppress the slow growth phenotype can be identified by a straightforward growth recovery assay using optical density (OD) as the measurement. The same yeast strain not expressing NS1 was used as positive control in the yeast growth recovery assay.
Hits resulting from the primary screen and other follow-up screens, were tested using the same yeast strain that was used in the primary assay (NS1) but as control, were compared to a strain that lacks NS1 (pYES).
NIH Chemical Genomics Center [NCGC]
NIH Molecular Libraries Probe Centers Network [MLPCN]
Assay Submitter (PI): Daniel Engel, University of Virgina
Strain 9526-6-2 (MATa his3Delta1 leu2Delta0 lys2Delta0 ura3Delta0 pdr1::KanMX4 pdr3::KanMX4) was a gift from Dan Burke. It was derived by tetrad dissection from two parent strains that had been modified by one step gene replacements. The pdr1::KanMX4 was constructed in BY4741 (MATa his3Delta1 leu2Delta0 met15Delta0 ura3Delta0) and the pdr3::KanMX4 was constructed in BY4742 (MATalpha his3Delta1 leu2Delta0 met15Delta0 ura3Delta0). PCR-mediated one-step gene replacements, matings and tetrad dissections were performed as described previously.[i] The strain 9526-6-2/pYES-NS1 was generated by transformation of 9526-6-2 with the plasmid pYES-NS1 and maintained on synthetic complete medium (SC) lacking uracil. For growth experiments and library screening, a single transformed colony was grown overnight, and the cell number was determined by using a Coulter counter (Beckman Coulter Corp.). The cells were diluted to 5 x 10^5 cells/mL in SC lacking uracil and containing raffinose and 2% galactose. A portion of this culture was added to preplated test compounds such that the final dimethyl sulfoxide (DMSO) concentration was 1%. Optical density readings at 600 nm (OD600) were taken using a Thermomax microplate reader (Molecular Devices).
Background: In qHTS, concentration-response curves come from the screen itself.
On to `COc1cc(-c2ccnc3c2c(C)nn3-c2ccc(C(F)(F)F)cc2)ccc1O`, for which the OD (growth) is 0.46 (active).
Same read-out and setting: under `COc1cc(-c2c(C#N)c(N)nc3c2c(C)nn3-c2ccc(F)cc2)ccc1O` stands 0.396 (active).
Turning to `Cc1nn(-c2ccc(Cl)cc2)c2nc(N)c(C#N)c(-c3ccc(O)c(O)c3)c12`, the OD (growth) was 0.384 (active).
Take `COc1cc(-c2ccnc3c2c(C)nn3-c2cccc(C(F)(F)F)c2)ccc1O`: the OD (growth) was 0.366 (active).
On the same count and under the same terms, under `Cc1ccc(-n2nc(C)c3c(-c4ccc(O)c(O)c4)c(C#N)c(N)nc32)cc1C` stands 0.515 (active).

The same assay, now with this note: yeast NS1-expressing strain growth, OD at 60 h; measured here: pYES control strain growth; stronger effect = higher value.
For the compound `COc1cc(-c2ccnc3c2c(C)nn3-c2ccc(C(F)(F)F)cc2)ccc1O`, the OD (growth) was 0.56.
Still for that read-out and setting: under `COc1cc(-c2c(C#N)c(N)nc3c2c(C)nn3-c2ccc(F)cc2)ccc1O` stands 0.591; under `Cc1nn(-c2ccc(Cl)cc2)c2nc(N)c(C#N)c(-c3ccc(O)c(O)c3)c12`, 0.572; under `COc1cc(-c2ccnc3c2c(C)nn3-c2cccc(C(F)(F)F)c2)ccc1O`, 0.551.
Still for that read-out and setting: under `Cc1ccc(-n2nc(C)c3c(-c4ccc(O)c(O)c4)c(C#N)c(N)nc32)cc1C` stands 0.536.

The record behind these values is PubChem BioAssay AID602452 (National Center for Advancing Translational Sciences (NCATS), 2012).
